Here are results for three compounds from the supplement of paper PMC10477191.

± gives the standard deviation of the averaged measurements.

The subject of this assay is Drosophila virilis antennal basiconic sensillum AB10. The assay can be described thus: odor-evoked OSN spike response (post minus pre-stimulus); higher = stronger neuronal excitation. The following applies: odor dilution: 10^-4. How it is done: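 Single sensillum recordings from antennal basiconic sensilla of D. virilis. A 500 ms pulse of odorant (10^-4 in mineral oil or DMSO) was delivered; the response is the change in spike frequency between the 1 s pre- and post-stimulus windows (spikes/s).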
Take `CC(=O)C(C)O` (stereo not drawn) [acetoin]: the “odor-evoked OSN spike response” value worked out at 143 ± 43 spikes/s.
With `CC(=O)OC/C=C(\C)CCC=C(C)C` [geranyl acetate] the figure was 134 ± 24 spikes/s; with `CCOC(=O)CC(C)O` (stereo not drawn) [Ethyl-3-hydroxybutyrate], 99.4 ± 35 spikes/s.
